The results in this text go back to PubChem BioAssay (Tox21).

Records with an inconclusive call do not appear. Where a call stands in place of a potency, no number is given. Values without a mark were called inactive. Active and inactive are the calls of the source. Unless noted, calls follow the shape of the dose curve; as a rule, active = well fitted cell-killing curve with a large enough effect in the repeat runs (not every such curve was filed as active); inconclusive = weak or mixed curves, or effect the other way; inactive = no such curve, though single readings can be large or run the other way.

Sequence of Vitamin D3 receptor (Homo sapiens) (P11473 whole entry, looked up): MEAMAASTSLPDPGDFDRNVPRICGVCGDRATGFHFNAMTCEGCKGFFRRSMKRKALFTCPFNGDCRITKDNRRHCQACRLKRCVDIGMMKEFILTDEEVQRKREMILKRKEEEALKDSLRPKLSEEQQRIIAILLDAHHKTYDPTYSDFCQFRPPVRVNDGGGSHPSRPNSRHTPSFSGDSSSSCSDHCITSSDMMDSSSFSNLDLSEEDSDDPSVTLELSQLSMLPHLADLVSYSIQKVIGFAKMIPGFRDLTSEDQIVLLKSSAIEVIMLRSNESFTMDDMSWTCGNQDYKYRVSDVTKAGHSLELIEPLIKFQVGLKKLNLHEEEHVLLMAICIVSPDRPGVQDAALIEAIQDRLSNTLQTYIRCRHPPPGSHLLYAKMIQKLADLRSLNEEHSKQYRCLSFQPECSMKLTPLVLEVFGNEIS

Tested on in the first test: not listed separately
Briefly: qHTS assay to identify small molecule antagonists of the farnesoid-X-receptor (FXR) signaling pathway - cell viability counter screen (AID 743221). Also: nearly all actives have a fitted effect of over 50% in size. The following applies: FXR-bla HEK293T viability, CellTiter-Glo luminescence, 16 h; series mostly up to 62.6 µM; activity change, negative = cytotoxicity: at the top concentration. In short, it runs like this:
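Luminescence from CellTiter-Glo measures cytotoxicity in GeneBLAzer FXR-UAS-bla HEK 293T cells. Cells were exposed to compounds with 50 uM chenodeoxycholic acid (final) for 16 h at 37 C, in wells also used for the reporter readout.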
A general note: Quantitative high-throughput screening tests each substance at several concentrations.
As for `CCCCNC(=O)NS(=O)(=O)c1ccc(N)cc1`, the result was inactive.

Take `CCCCCCCCCCCCCCCCCC(=O)OCC(O)CO` (stereo not drawn): the compound was called inactive.

Consider `COCC(C)N` (stereo not drawn), for which the outcome was inactive.

For the compound `CCCCCCCCCCCCCC(=O)OC(C)C`, the call was inactive.

Take `N[C@@H](Cc1c[nH]c2ccccc12)C(=O)O`: the outcome was inactive.

As to `CCCCC/C(C=O)=C\c1ccccc1`, the compound was called inactive.

Take `C=CCOC(=O)CC(C)C`: the call was inactive.

As to `CC(=O)c1ccc(S(=O)(=O)NC(=O)NC2CCCCC2)cc1`, the call was inactive.

As to `COC(=O)c1ccc(O)cc1`, the compound was classed as inactive.

With `Oc1cccc(O)c1`, the call was inactive.

As to `COc1ccccc1O`, the outcome was inactive.

Take `CC(C)CC(C)CC(O)CC(C)C` (stereo not drawn): the call was inactive.

With `NC(=O)N1c2ccccc2C=Cc2ccccc21`, the compound was classed as inactive.

On to `O=C1CCCCCN1`, for which the compound was classed as inactive.

Take `O=c1c(-c2ccc(O)cc2)coc2cc(O)cc(O)c12`: the compound was called inactive.

Regarding `O=C(O)Cc1cccc2ccccc12`, the compound was called inactive.

For the compound `COc1cc(O)c(C(=O)c2ccccc2)cc1S(=O)(=O)O`, the compound was called inactive.

Turning to `CCCCOCCOCCOC(C)=O`, the outcome was inactive.

In the case of `Cn1cnc2c1c(=O)[nH]c(=O)n2C`, the compound was called inactive.

Take `COCCOCCOC`: the call was inactive.

Take `CCOC(=O)C(C)(C)Oc1ccc(Cl)cc1`: the outcome was inactive.

On to `CC(O)COc1ccccc1` (stereo not drawn), for which the compound was called inactive.

On to `Cc1cccc(C)c1O`, for which the compound was called inactive.

For `COC(=O)c1ccc(C=O)cc1`, the compound was called inactive.

For `Cc1ccc(O)c(-n2nc3ccccc3n2)c1`, the compound was called inactive.

On to `Cc1cccc2ccccc12`, for which the result was inactive.

With `CC(=O)CCC(C)C`, the compound was called inactive.

On to `O=[N+]([O-])c1ccc(O)cc1`, for which the compound was classed as inactive.

For the compound `CCCCCCCCOc1ccc(C(=O)c2ccccc2)c(O)c1`, the result was inactive.

Take `Cc1c(N(C)CS(=O)(=O)O)c(=O)n(-c2ccccc2)n1C`: the outcome was inactive.

Another test concerns the target Vitamin D3 receptor (Homo sapiens) (UniProt P11473). Briefly: qHTS assay to identify small molecule agonists of the vitamin D receptor (VDR) signaling pathway (AID 743222; calls by dose curve). The following applies: HEK293T VDR-UAS-bla, beta-lactamase FRET ratio, 16 h; series mostly up to 63.5 µM; activation: at the top concentration. In short, it runs like this:
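VDR-bla cells were plated 4 h at 37C/5% CO2, then exposed to compounds in DMSO for 16 h. After LiveBLAzer B/G FRET substrate addition and 2 h at room temperature, beta-lactamase reporter fluorescence was read.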
For `CCCCNC(=O)NS(=O)(=O)c1ccc(N)cc1`, the outcome was inactive.

In the case of `CCCCCCCCCCCCCCCCCC(=O)OCC(O)CO` (stereo not drawn), the outcome was inactive.

Turning to `COCC(C)N` (stereo not drawn), the outcome was inactive.

`CCCCCCCCCCCCCC(=O)OC(C)C`: the result was inactive.

Turning to `N[C@@H](Cc1c[nH]c2ccccc12)C(=O)O`, the result was inactive.

As to `C=CCOC(=O)CC(C)C`, the result was inactive.

For `CC(=O)c1ccc(S(=O)(=O)NC(=O)NC2CCCCC2)cc1`, the outcome was inactive.

In the case of `COC(=O)c1ccc(O)cc1`, the outcome was inactive.

Turning to `Oc1cccc(O)c1`, the outcome was inactive.

With `COc1ccccc1O`, the result was inactive.

As to `CC(C)CC(C)CC(O)CC(C)C` (stereo not drawn), the result was inactive.

Regarding `O=C1CCCCCN1`, the result was inactive.

As to `O=c1c(-c2ccc(O)cc2)coc2cc(O)cc(O)c12`, the “activation” value is -14.5%.

Consider `O=C(O)Cc1cccc2ccccc12`, for which the outcome was inactive.

For the compound `COc1cc(O)c(C(=O)c2ccccc2)cc1S(=O)(=O)O`, the outcome was inactive.

Turning to `CCCCOCCOCCOC(C)=O`, the result was inactive.

Consider `Cn1cnc2c1c(=O)[nH]c(=O)n2C`, for which the outcome was inactive.

`COCCOCCOC`: the result was inactive.

Turning to `CCOC(=O)C(C)(C)Oc1ccc(Cl)cc1`, the outcome was inactive.

Regarding `CC(O)COc1ccccc1` (stereo not drawn), the outcome was inactive.

Turning to `Cc1cccc(C)c1O`, the result was inactive.

Consider `COC(=O)c1ccc(C=O)cc1`, for which the outcome was inactive.

`Cc1ccc(O)c(-n2nc3ccccc3n2)c1`: the result was inactive.

With `Cc1cccc2ccccc12`, the result was inactive.

For the compound `O=[N+]([O-])c1ccc(O)cc1`, the result was inactive.

Regarding `CCCCCCCCOc1ccc(C(=O)c2ccccc2)c(O)c1`, the outcome was inactive.

In the case of `Cc1c(N(C)CS(=O)(=O)O)c(=O)n(-c2ccccc2)n1C`, the result was inactive.

Another test shares this target. Briefly: qHTS assay to identify small molecule antagonists of the vitamin D receptor (VDR) signaling pathway (AID 743223; active = well fitted inhibition curve with a large enough effect in the signal ratio in the repeat runs, not every such curve was filed as active; the % refers to the signal ratio). The following applies: VDR-UAS-bla HEK293T, beta-lactamase FRET ratio, 16 h; series mostly up to 61 µM; activity change, negative = inhibition: at the top concentration. In short, it runs like this: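 Antagonist mode uses 1alpha,25-dihydroxyvitamin D3 at 3 nM final as stimulus. VDR-bla cells receive compounds in DMSO, incubate 16 h at 37C, then a beta-lactamase FRET substrate for 2 h at room temperature before fluorescence measurement.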
`CCCCNC(=O)NS(=O)(=O)c1ccc(N)cc1`: the Potency entry is “inactive”.

`CCCCCCCCCCCCCCCCCC(=O)OCC(O)CO` (stereo not drawn): the Potency entry was “inactive”.

Consider `COCC(C)N` (stereo not drawn), for which the “activity change, negative = inhibition” value was 1.35%.

On to `CCCCCCCCCCCCCC(=O)OC(C)C`, for which the Potency entry was “inactive”.

As for `N[C@@H](Cc1c[nH]c2ccccc12)C(=O)O`, the Potency result is “inactive”.

Turning to `C=CCOC(=O)CC(C)C`, the “activity change, negative = inhibition” value is 21.7% [at 78.8 µM].

With `CC(=O)c1ccc(S(=O)(=O)NC(=O)NC2CCCCC2)cc1`, the Potency entry is “inactive”.

Consider `COC(=O)c1ccc(O)cc1`, for which the Potency result is “inactive”.

Turning to `Oc1cccc(O)c1`, the Potency result is “inactive”.

Regarding `COc1ccccc1O`, the Potency entry was “inactive”.

`O=C1CCCCCN1`: the Potency result is “inactive”.

Consider `O=c1c(-c2ccc(O)cc2)coc2cc(O)cc(O)c12`, for which the Potency result is “inactive”.

For `O=C(O)Cc1cccc2ccccc12`, the Potency entry was “inactive”.

On to `COc1cc(O)c(C(=O)c2ccccc2)cc1S(=O)(=O)O`, for which the Potency entry is “inactive”.

For the compound `CCCCOCCOCCOC(C)=O`, the Potency result was “inactive”.

As for `Cn1cnc2c1c(=O)[nH]c(=O)n2C`, the Potency entry was “inactive”.

As for `COCCOCCOC`, the “activity change, negative = inhibition” value was 6.91%.

Regarding `CCOC(=O)C(C)(C)Oc1ccc(Cl)cc1`, the Potency entry was “inactive”.

With `CC(O)COc1ccccc1` (stereo not drawn), the Potency result is “inactive”.

Regarding `Cc1cccc(C)c1O`, the Potency entry is “inactive”.

Take `COC(=O)c1ccc(C=O)cc1`: the Potency entry is “inactive”.

Regarding `Cc1ccc(O)c(-n2nc3ccccc3n2)c1`, the Potency result was “inactive”.

With `Cc1cccc2ccccc12`, the Potency result is “inactive”.

In the case of `O=[N+]([O-])c1ccc(O)cc1`, the Potency result was “inactive”.

As for `CCCCCCCCOc1ccc(C(=O)c2ccccc2)c(O)c1`, the Potency entry is “inactive”.

As to `Cc1c(N(C)CS(=O)(=O)O)c(=O)n(-c2ccccc2)n1C`, the “activity change, negative = inhibition” value is 7.78%.
